Among the test systems are NCI-H23 lung; NCI-H322M lung; HOP-62 NSCLC; NCI-H460 lung; HOP-92 NSCLC; NCI-H522 lung; A549/ATCC NSCLC; 786-0 renal; COLO 205 colon; NCI-H226 lung.
Holding throughout (experiment): NCI-60 one-dose screen, 48 h (100 = growth as untreated, 0 = no growth, -100 = all killed)
Holding throughout (conditions): 10 µM

Compounds without any hit were thinned out: in the full panel of roughly 83,000, 20% have a hit.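 How to read the values: 0–100, growth inhibition (40 = 60% inhibited); 0, no net growth; -100 to 0, cell death (-40 = 40% of starting cells died; -100 = all dead).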 Values without a mark were called inactive. The source made the active and inactive calls. The calls were made as follows: active = growth percent below 10; inactive = the rest.

Take `CCn1c(=O)n(C)c2c(=O)n(C)c(=O)n(C)c21`: the growth in the test with NCI-H23 lung is 98.9%; in the test with NCI-H322M lung, 105%; in the test with HOP-62 NSCLC it was 97.2%; in the test on NCI-H460 lung it was 112%; with HOP-92 NSCLC, 102%; in the test with NCI-H522 lung it was 96.1%. The growth in the test on A549/ATCC NSCLC was 101%; with 786-0 renal it was 109%; in the test on COLO 205 colon, 101%.
Consider `COc1cc2c3cc1Oc1c(OC)c(OC)cc4c1C(Cc1ccc(O)c(c1)Oc1ccc(cc1)CC3N(C)CC2)N(C)CC4` (stereo not drawn), for which the growth in the test on NCI-H23 lung is 10.8%; with NCI-H322M lung, 44.6%; in the test with HOP-62 NSCLC, 4.33% (active); with NCI-H460 lung, 2.92% (active); in the test on HOP-92 NSCLC, -17.1% (active); in the test on NCI-H522 lung it was -34.4% (active). The growth in the test with A549/ATCC NSCLC is -33% (active); in the test with 786-0 renal it was 32.3%; with COLO 205 colon it was -97.3% (active).
Take `CC1CCCCN1C(=S)Nc1ccc(S(=O)(=O)N2CCCCC2)cc1` (stereo not drawn): the growth in the test on NCI-H23 lung was 104%; in the test on NCI-H322M lung, 118%; in the test with NCI-H460 lung, 97.1%; in the test on HOP-92 NSCLC, 63.1%; in the test with NCI-H522 lung, 73%; with A549/ATCC NSCLC, 101%. The growth with 786-0 renal is 92.6%.
Regarding `CC1CC(O)C2C3(C)CCCC2(COC3=O)C12CCC1(CCOC1=O)O2` (stereo not drawn), the growth in the test with NCI-H23 lung is 109%; in the test on NCI-H322M lung, 117%; in the test on HOP-62 NSCLC, 111%; in the test on NCI-H460 lung, 95.4%; in the test on HOP-92 NSCLC it was 81.8%; with NCI-H522 lung, 107%. Also, the values for the growth with A549/ATCC NSCLC, in the test on 786-0 renal and with COLO 205 colon were 110%, 99.1% and 118%, respectively.
As to `COCCOC(=O)c1ccc(C(C)C)cc1`, the growth in the test on NCI-H23 lung was 102%; in the test on NCI-H322M lung, 98.2%; with HOP-62 NSCLC, 80.3%; with NCI-H460 lung, 108%; with HOP-92 NSCLC, 81.8%; in the test on NCI-H522 lung it was 79.7%. Moreover, the growth with A549/ATCC NSCLC was 79.5%; in the test with 786-0 renal, 93.8%; in the test on COLO 205 colon, 104%.
On to `COc1cccc(/C=N/NC(=S)NC2CC3CCC2C3)c1O` (stereo not drawn), for which the growth in the test on NCI-H23 lung was 71%; in the test on NCI-H322M lung it was 62.2%; in the test with HOP-62 NSCLC, 39.6%; in the test with NCI-H460 lung, 3.68% (active); with HOP-92 NSCLC, 55.5%; with NCI-H522 lung it was 64.7%. Also, the results for the growth in the test on A549/ATCC NSCLC, in the test on 786-0 renal and in the test on COLO 205 colon were 43.9%, 86.3% and 105%, respectively.
`NCCCN`: the growth was 112% in the test with NCI-H23 lung; 108% with NCI-H322M lung; 99.4% in the test on HOP-62 NSCLC; 108% in the test on NCI-H460 lung; 103% with HOP-92 NSCLC; 105% in the test with NCI-H522 lung. For the same compound, the growth was 105% in the test with A549/ATCC NSCLC, 104% with 786-0 renal and 122% with COLO 205 colon.
In the case of `COc1ccc(-c2cc3c(nn2)-c2ccccc2C3=O)cc1`, the growth in the test with NCI-H23 lung is 68.5%; in the test with NCI-H322M lung it was 65.6%; in the test on HOP-62 NSCLC it was -14.4% (active); in the test with NCI-H460 lung, 15.1%; with HOP-92 NSCLC it was 98.3%; in the test with NCI-H522 lung it was 26.4%. In addition, the values for the growth in the test with A549/ATCC NSCLC, with 786-0 renal and in the test with COLO 205 colon were 2.29% (active), 25.8% and 42.3%, respectively.
Turning to `CC1(O)CCCCC1O` (stereo not drawn), the growth is 104% with NCI-H226 lung; 104% in the test with NCI-H322M lung; 95.9% in the test with HOP-62 NSCLC; 109% in the test with NCI-H460 lung; 91.8% with NCI-H522 lung; 102% with 786-0 renal. Also, in the test with COLO 205 colon, the growth was 108%.
For the compound `Cc1cc(C(O)(c2ccc(Nc3ccccc3)cc2)c2ccc(Nc3ccc(S(=O)(=O)O)cc3)cc2)ccc1N` (stereo not drawn), the growth in the test on NCI-H226 lung was 28.9%; with NCI-H322M lung, 25%; in the test with HOP-62 NSCLC, 53.5%; with NCI-H460 lung, -39.3% (active); in the test with NCI-H522 lung it was -45.8% (active); with 786-0 renal, -1.27% (active). Moreover, the growth in the test with COLO 205 colon is -71% (active).
In the case of `CC[N+](C)(CC)CCO`, the growth in the test with NCI-H226 lung is 92.7%; with NCI-H322M lung, 104%; in the test with HOP-62 NSCLC it was 92.6%; in the test with NCI-H460 lung, 105%; in the test with A549/ATCC NSCLC it was 94.1%; with 786-0 renal, 99.5%. Also, the growth in the test on COLO 205 colon is 114%.
In the case of `C/C=C/CC(C)C(O)C1C(=O)NC(CC)C(=O)N(C)CC(=O)N(C)C(CC(C)C)C(=O)NC(C(C)C)C(=O)N(C)C(CC(C)C)C(=O)NC(C)C(=O)NC(C)C(=O)N(C)C(CC(C)C)C(=O)N(C)C(CC(C)C)C(=O)N(C)C(C(C)C)C(=O)N1C` (stereo not drawn), the growth with NCI-H226 lung was 5.76% (active); in the test on NCI-H322M lung, 33.8%; in the test on HOP-62 NSCLC it was 35.6%; in the test with NCI-H522 lung, 9.55% (active); in the test on A549/ATCC NSCLC it was 17.2%; in the test with 786-0 renal, 41.9%. For the same compound, in the test on COLO 205 colon, the growth is -72.8% (active).

The values are drawn from PubChem BioAssay (NCI).
